# According to PubChem BioAssay (EPA / NIEHS):
# Active and inactive are the calls of the source. Rule for the calls: active = hit-call score of the fitted dose curve at least 0.9, where 1 is the maximum; inactive = score below 0.9.
# What was measured:
# [1] = ATG_CRE_CIS: Attagene CIS-FACTORIAL HepG2 Assay for human cAMP Responsive Element (CRE) binding protein 3 (AID 2282926); conditions: HepG2 CRE cis-reporter, Attagene multiplexed mRNA; actives raise or lower the signal
# How it was run: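 Endogenous CRE-binding activity in HepG2 is reported through a cis-regulated transfected reporter. Following a day of exposure, mRNA levels are determined by reverse transcription PCR and fluorescent fragment analysis; fits run in both directions versus DMSO.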
# [2] = molecular target: CCAAT/enhancer-binding protein beta (Homo sapiens) (UniProt P17676); experiment: ATG_C_EBP_CIS: Attagene CIS-FACTORIAL HepG2 Assay for human CCAAT/Enhancer Binding Protein (C/EBP) beta (AID 2282927); conditions: HepG2 Attagene cis-factorial transcription factor reporter; actives raise or lower the signal
# How it was run: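 RT-PCR/capillary electrophoresis fluorescence of reporter mRNA, 24 h post-dose, in HepG2 cells carrying transfected cis-promoter reporter units. Bidirectional curve fitting against DMSO baseline captures gain or loss of signal.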
# [3] = ATG_CMV_CIS: Attagene CIS-FACTORIAL HepG2 Assay for human CMV (Internal Marker) (AID 2282928); conditions: HepG2 CMV promoter reporter, transcription factor profiling; actives raise or lower the signal;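 note: endpoint acts as a background internal control marker rather than a target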
# How it was run: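 After transient transfection of HepG2 with reporter transcription units driven by cis-regulatory promoters, cells receive test chemical for 24 h. Labeled reporter amplicons, digested with HpaI, are sized and quantified by capillary electrophoresis against DMSO.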
# [4] = ATG_AP_2_CIS: Attagene CIS-FACTORIAL HepG2 Assay for human Activator Protein 2 (AP-2) (AID 2282932); conditions: HepG2 AP-2 cis-reporter, Attagene transcription factor profiling; actives raise or lower the signal
# How it was run: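 Bidirectional curve fitting against DMSO was applied to reporter mRNA signals from HepG2 cells 24 h after dosing. Cis-promoter reporter units, transiently transfected, were read by RT-PCR plus capillary electrophoresis.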
# [5] = ATG_BRE_CIS: Attagene CIS-FACTORIAL HepG2 Assay for human Bone Morphogenetic Protein (BMP) Response Element (BRE) (AID 2282933); conditions: HepG2 BMP response element reporter, Attagene transcription factor profiling; actives raise or lower the signal
# How it was run: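 After a 24 h chemical treatment, transiently transfected HepG2 cells were lysed for RNA; reporter transcripts were quantified by fluorescent RT-PCR and capillary electrophoresis, normalised to DMSO.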
# [6] = molecular target: Transcription factor E2F1 (Homo sapiens) (UniProt Q01094); experiment: ATG_E2F_CIS: Attagene CIS-FACTORIAL HepG2 Assay for human E2F Transcription Factor 1 (AID 2282935); conditions: HepG2 Attagene cis-reporter, E2F reporter RNA transcripts; actives raise or lower the signal
# How it was run: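 Multiplexed cis-reporter assay: HepG2, transient transfection, 24 h dosing, mRNA quantitation by labeled RT-PCR and CE.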
# [7] = ATG_E_Box_CIS: Attagene CIS-FACTORIAL HepG2 Assay for human Enhancer Box (E-box) (AID 2282936); conditions: HepG2 E-box cis-reporter transcription, actives raise or lower the signal
# How it was run: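 Multiplexed CIS reporter system in transiently transfected HepG2 cells measures native transcription factor activity. Reporter RNA after 24 h exposure is profiled by RT-PCR-capillary electrophoresis.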
# [8] = ATG_M_61_CIS: Attagene CIS-FACTORIAL HepG2 Assay for M61 Transcription Factor (Internal Marker) (AID 2282937); conditions: HepG2 Attagene CIS-FACTORIAL M61 internal marker reporter; actives raise or lower the signal
# How it was run: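 Readout: fluorescent reporter mRNA fragments resolved by capillary electrophoresis after RT-PCR. Transiently transfected human HepG2 cells carried MRTU constructs reporting endogenous TF activity; 24 h chemical exposure; gain or loss of signal fitted relative to DMSO.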
# [9] = ATG_EGR_CIS: Attagene CIS-FACTORIAL HepG2 Assay for human Early Growth Response 1 (EGR1) (AID 2282938); conditions: HepG2 Attagene CIS-FACTORIAL EGR reporter mRNA; actives raise or lower the signal
# How it was run: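 Read-out: fluorescent reporter-mRNA fragments resolved by capillary electrophoresis after RT-PCR, 24 h post-dose in transiently transfected HepG2. Endogenous transcription-factor activity reported via cis-element-regulated reporter units; gain or loss fitted relative to DMSO.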
# [10] = ATG_Ets_CIS: Attagene CIS-FACTORIAL HepG2 Assay for human Erythroblast Transformation Specific (ETS) (AID 2282941); conditions: HepG2 ETS cis-reporter transcription, actives raise or lower the signal
# How it was run: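 Human HepG2 hepatoma cells were transiently transfected with promoter-driven reporter constructs and treated for 24 hours. Reporter transcripts were quantified by RT-PCR with fluorescent primer extension; bidirectional curve fitting used DMSO as reference.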
# [11] = ATG_FoxO_CIS: Attagene CIS-FACTORIAL HepG2 Assay for human Forkhead box O (FoxO) (AID 2282943); conditions: HepG2 Attagene cis-reporter, FoxO element, mRNA; actives raise or lower the signal
# How it was run: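 HepG2 cells transiently transfected with cis-promoter-driven multiple reporter transcription units; 24 h after chemical dosing, reporter mRNA quantified by RT-PCR, fluorescent primer extension, HpaI digestion and capillary electrophoresis. Bidirectional fitting versus DMSO baseline.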
# [12] = ATG_GLI_CIS: Attagene CIS-FACTORIAL HepG2 Assay for human Zinc Finger Protein GLI1 (AID 2282945); conditions: HepG2, Attagene cis-factorial reporter mRNA, GLI element; actives raise or lower the signal
# How it was run: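 HepG2 cells transiently transfected with cis-promoter multiplexed reporter units report endogenous transcription factor activity. After 24 h chemical exposure, reporter mRNA was quantified by RT-PCR, 6-FAM labelling, HpaI digestion and capillary electrophoresis, with bidirectional fitting against DMSO.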
# [13] = ATG_ISRE_CIS: Attagene CIS-FACTORIAL HepG2 Assay for human Interferon Regulatory Factor 1 (IRF1) binding to an Interferon-Stimulated Response Element (ISRE) (AID 2282948); conditions: HepG2 ISRE cis-reporter (Attagene), mRNA transcription readout; actives raise or lower the signal
# How it was run: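 Cell-based cis-reporter assay; HepG2; 24 h exposure; reporter mRNA by RT-PCR plus capillary electrophoresis fluorescence; activity in either direction scored relative to DMSO.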
# [14] = ATG_M_32_CIS: Attagene CIS-FACTORIAL HepG2 Assay for M32 Transcription Factor (Internal Marker) (AID 2282949); conditions: HepG2 Attagene cis-factorial M32 reporter, mRNA; actives raise or lower the signal;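 note: background control marker of the multiplexed CIS panel rather than a real target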
# How it was run: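 Fluorescent capillary electrophoresis peaks of HpaI-digested, FAM-labelled RT-PCR reporter products give the signal. Source: transiently transfected human liver HepG2 cells, 24 h after chemical dosing; bidirectional fitting against DMSO.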
# [15] = ATG_M_06_CIS: Attagene CIS-FACTORIAL HepG2 Assay for M06 Transcription Factor (Internal Marker) (AID 2282950); conditions: HepG2 Attagene CIS-FACTORIAL M06 internal marker reporter; actives raise or lower the signal
# How it was run: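 One of many multiplexed endpoints: HepG2 reporter mRNA after 24 h dosing, detected by RT-PCR and capillary electrophoresis fluorescence; gain or loss of signal analysed against DMSO.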
# [16] = ATG_MRE_CIS: Attagene CIS-FACTORIAL HepG2 Assay for human Metal Responsive Element (MRE) (AID 2282954); conditions: HepG2 MRE cis-reporter transcription, Attagene multiplex; actives raise or lower the signal
# How it was run: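 Step one: transfect HepG2 with cis-regulated reporter units. Step two: dose 24 h. Step three: isolate RNA, RT-PCR, 6-FAM label, HpaI digest, capillary electrophoresis. Fit bidirectionally to DMSO.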
# [17] = ATG_PXRE_CIS: Attagene CIS-FACTORIAL HepG2 Assay for human Pregnane X Receptor Element (PXRE) (AID 2282957); conditions: HepG2 Attagene CIS-FACTORIAL PXRE reporter, mRNA; actives raise or lower the signal
# How it was run: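 Cis-element reporter mRNA in human hepatoma HepG2 cells is measured 24 h post-dosing by RT-PCR, primer-extension labeling and capillary electrophoresis; gain or loss of signal is fitted relative to DMSO.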
# [18] = ATG_Sox_CIS: Attagene CIS-FACTORIAL HepG2 Assay for human SRY-box transcription factor (SOX) (AID 2282960); conditions: HepG2 Attagene cis-factorial SOX reporter, mRNA; actives raise or lower the signal
# How it was run: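 Read-out: fluorescent RT-PCR products of SOX1-linked reporter transcripts resolved by capillary electrophoresis, fitted bidirectionally against DMSO. Transiently transfected HepG2 cells, 24 h after chemical exposure, endogenous transcription factor activity.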
# [19] = molecular target: Transcription factor Sp1 (Homo sapiens) (UniProt P08047); experiment: ATG_Sp1_CIS: Attagene CIS-FACTORIAL HepG2 Assay for human Specificity Protein 1 (Sp1) (AID 2282961); conditions: HepG2 Sp1 cis-reporter transcription, actives raise or lower the signal
# How it was run: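 Read-out: fluorescence of 6-FAM-labeled, HpaI-digested RT-PCR products separated by capillary electrophoresis. HepG2 cells carried transfected cis-element reporter units and were exposed to chemicals for 24 h; gain or loss of signal fitted relative to DMSO.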
# [20] = ATG_SREBP_CIS: Attagene CIS-FACTORIAL HepG2 Assay for human Sterol Regulatory Element Binding (SREBP) (AID 2282962); conditions: HepG2 Attagene cis-factorial SREBP reporter, mRNA; actives raise or lower the signal
# How it was run: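 mRNA induction of transfected cis-promoter reporters in HepG2 cells, 24 h post-dose. Detection: RT-PCR with 6-FAM-labelled products, HpaI digest, capillary electrophoresis. DMSO served as negative control and baseline.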
# Sequence of Transcription factor Sp1 (Homo sapiens) (P08047 whole entry, looked up): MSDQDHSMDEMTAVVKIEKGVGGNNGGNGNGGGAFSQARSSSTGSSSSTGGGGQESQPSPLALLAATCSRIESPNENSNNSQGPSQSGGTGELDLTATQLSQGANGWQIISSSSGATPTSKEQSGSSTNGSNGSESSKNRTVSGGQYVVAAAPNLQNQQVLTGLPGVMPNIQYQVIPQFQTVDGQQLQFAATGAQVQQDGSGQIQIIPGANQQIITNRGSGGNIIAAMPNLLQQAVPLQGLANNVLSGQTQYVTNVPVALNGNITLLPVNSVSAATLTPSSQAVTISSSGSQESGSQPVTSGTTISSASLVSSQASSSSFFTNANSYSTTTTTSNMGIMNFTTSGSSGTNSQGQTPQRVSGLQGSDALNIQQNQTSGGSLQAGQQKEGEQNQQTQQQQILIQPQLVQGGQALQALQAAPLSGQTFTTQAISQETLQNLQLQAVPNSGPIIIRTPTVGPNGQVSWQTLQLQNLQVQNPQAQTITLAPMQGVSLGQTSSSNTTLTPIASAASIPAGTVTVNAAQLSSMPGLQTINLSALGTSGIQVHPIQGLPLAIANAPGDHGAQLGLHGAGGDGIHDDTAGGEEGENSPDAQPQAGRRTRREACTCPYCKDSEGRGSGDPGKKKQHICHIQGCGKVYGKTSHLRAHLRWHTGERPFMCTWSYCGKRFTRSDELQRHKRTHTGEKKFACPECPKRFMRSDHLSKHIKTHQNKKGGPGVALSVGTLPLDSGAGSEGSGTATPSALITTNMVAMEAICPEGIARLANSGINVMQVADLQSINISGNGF
# Sequence of CCAAT/enhancer-binding protein beta (Homo sapiens) (P17676 whole entry, looked up): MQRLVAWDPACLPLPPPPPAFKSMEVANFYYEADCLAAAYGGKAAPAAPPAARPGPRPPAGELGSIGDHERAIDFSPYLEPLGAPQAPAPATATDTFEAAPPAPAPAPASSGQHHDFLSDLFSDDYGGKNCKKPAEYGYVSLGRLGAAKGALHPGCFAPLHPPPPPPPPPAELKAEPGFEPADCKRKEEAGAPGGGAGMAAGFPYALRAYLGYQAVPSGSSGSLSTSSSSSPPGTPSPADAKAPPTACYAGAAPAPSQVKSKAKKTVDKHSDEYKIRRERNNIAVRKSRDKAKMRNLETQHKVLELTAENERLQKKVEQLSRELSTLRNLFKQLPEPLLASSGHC
# Sequence of Transcription factor E2F1 (Homo sapiens) (Q01094 whole entry, looked up): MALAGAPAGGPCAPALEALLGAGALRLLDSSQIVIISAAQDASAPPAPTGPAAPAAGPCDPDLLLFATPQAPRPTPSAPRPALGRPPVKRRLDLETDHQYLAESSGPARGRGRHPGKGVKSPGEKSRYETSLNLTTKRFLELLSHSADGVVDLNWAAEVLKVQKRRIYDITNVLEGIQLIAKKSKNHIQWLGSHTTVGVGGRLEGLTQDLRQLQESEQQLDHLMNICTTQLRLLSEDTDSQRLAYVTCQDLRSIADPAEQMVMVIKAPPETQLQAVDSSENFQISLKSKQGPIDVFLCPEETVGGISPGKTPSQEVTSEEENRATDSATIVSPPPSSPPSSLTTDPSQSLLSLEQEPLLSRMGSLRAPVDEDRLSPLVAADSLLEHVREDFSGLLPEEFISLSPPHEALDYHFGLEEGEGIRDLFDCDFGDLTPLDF
smiles,measurement,setting,value
CC=CC(=O)O,outcome,[1],inactive
same,outcome,[2],inactive
same,outcome,[3],inactive
same,outcome,[4],inactive
same,outcome,[5],inactive
same,outcome,[6],inactive
same,outcome,[7],inactive
same,outcome,[8],inactive
same,outcome,[9],inactive
same,outcome,[10],inactive
same,outcome,[11],inactive
same,outcome,[12],inactive
same,outcome,[13],inactive
same,outcome,[14],inactive
same,outcome,[15],inactive
same,outcome,[16],inactive
same,outcome,[17],inactive
same,outcome,[18],inactive
same,outcome,[19],inactive
same,outcome,[20],inactive
NC(=O)c1ccc([N+](=O)[O-])cc1Cl,outcome,[1],inactive
same,outcome,[2],inactive
same,outcome,[3],inactive
same,outcome,[4],inactive
same,outcome,[5],inactive
same,outcome,[6],inactive
same,outcome,[7],inactive
same,outcome,[8],inactive
same,outcome,[9],inactive
same,outcome,[10],inactive
same,outcome,[11],inactive
same,outcome,[12],inactive
same,outcome,[13],inactive
same,outcome,[14],inactive
same,outcome,[15],inactive
same,outcome,[16],inactive
same,outcome,[17],inactive
same,outcome,[18],inactive
same,outcome,[19],inactive
same,outcome,[20],inactive
Nc1ccc(S(=O)(=O)Nc2cnc3ccccc3n2)cc1,outcome,[1],inactive
same,outcome,[2],inactive
same,outcome,[3],inactive
same,outcome,[4],inactive
same,outcome,[5],inactive
same,outcome,[6],inactive
same,outcome,[7],inactive
same,outcome,[8],inactive
same,outcome,[9],inactive
same,outcome,[10],inactive
same,outcome,[11],inactive
same,outcome,[12],inactive
same,outcome,[13],inactive
same,outcome,[14],inactive
same,outcome,[15],inactive
same,outcome,[16],inactive
same,outcome,[17],inactive
same,outcome,[18],inactive
same,outcome,[19],inactive
same,outcome,[20],inactive
CC1(C)S[C@@H]2[C@H](NC(=O)[C@H](N)c3ccccc3)C(=O)N2[C@H]1C(=O)O,outcome,[1],inactive
same,outcome,[2],inactive
same,outcome,[3],inactive
same,outcome,[4],inactive
same,outcome,[5],inactive
same,outcome,[6],inactive
same,outcome,[7],inactive
same,outcome,[8],inactive
same,outcome,[9],inactive
same,outcome,[10],inactive
same,outcome,[11],inactive
same,outcome,[12],inactive
same,outcome,[13],inactive
same,outcome,[14],inactive
same,outcome,[15],inactive
same,outcome,[16],inactive
same,outcome,[17],inactive
same,outcome,[18],inactive
same,outcome,[19],inactive
same,outcome,[20],inactive
NC(=O)c1ccc(N)cc1,outcome,[1],inactive
same,outcome,[2],inactive
same,outcome,[3],inactive
same,outcome,[4],inactive
same,outcome,[5],inactive
same,outcome,[6],inactive
same,outcome,[7],inactive
same,outcome,[8],inactive
same,outcome,[9],inactive
same,outcome,[10],inactive
same,outcome,[11],inactive
same,outcome,[12],inactive
same,outcome,[13],inactive
same,outcome,[14],inactive
same,outcome,[15],inactive
same,outcome,[16],inactive
same,outcome,[17],inactive
same,outcome,[18],inactive
same,outcome,[19],inactive
same,outcome,[20],inactive
Cc1cc2nc3c(=O)[nH]c(=O)nc-3n(C[C@H](O)[C@H](O)[C@H](O)CO)c2cc1C,outcome,[1],inactive
same,outcome,[2],inactive
same,outcome,[3],inactive
same,outcome,[4],inactive
same,outcome,[5],inactive
same,outcome,[6],inactive
same,outcome,[7],inactive
same,outcome,[8],inactive
same,outcome,[9],inactive
same,outcome,[10],inactive
same,outcome,[11],inactive
same,outcome,[12],inactive
same,outcome,[13],inactive
same,outcome,[14],inactive
same,outcome,[15],inactive
same,outcome,[16],inactive
same,AC50,[17],47.2 µM (active)
same,outcome,[18],inactive
same,outcome,[19],inactive
same,outcome,[20],inactive
[O-][n+]1ccc(Cl)cc1,outcome,[1],inactive
same,outcome,[2],inactive
same,outcome,[3],inactive
same,outcome,[4],inactive
same,outcome,[5],inactive
same,outcome,[6],inactive
same,outcome,[7],inactive
same,outcome,[8],inactive
same,outcome,[9],inactive
same,outcome,[10],inactive
same,outcome,[11],inactive
same,outcome,[12],inactive
same,outcome,[13],inactive
same,outcome,[14],inactive
same,outcome,[15],inactive
same,outcome,[16],inactive
same,outcome,[17],inactive
same,outcome,[18],inactive
same,outcome,[19],inactive
same,outcome,[20],inactive
